beta cell repl – inducers of beta-cell replication in MIN6 cells. MIN6 cells proliferation, ATPlite luminescence, 48 h; cells starved in 0.2% serum; 100% = growth in 10% serum. proliferation, % at 10 µM. 330,000 tested, 0.29% active;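 active = compounds whose signal lies at least 3.5 SD above the mean of all wells on their plate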
ALR H2O2 inh – human ALR oxidase inhibition via reduced H2O2. P55789. AID 485317. 290,000 tested, 3.8% active. purified ALR, DTT oxidation, H2O2 HRP-luminol luminescence. inhibition, % (test concentration not listed);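 active = mean replicate inhibition above about 79%, with every replicate also reaching it, limit read from the data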
Target sequence (P55789 whole entry, looked up): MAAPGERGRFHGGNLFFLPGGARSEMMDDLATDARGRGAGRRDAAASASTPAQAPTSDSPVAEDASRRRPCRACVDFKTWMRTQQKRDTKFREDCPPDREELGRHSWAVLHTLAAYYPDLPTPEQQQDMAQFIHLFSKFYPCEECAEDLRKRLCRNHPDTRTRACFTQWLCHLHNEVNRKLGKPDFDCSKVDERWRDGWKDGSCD
Exocytosis inh – blocks lytic granule exocytosis; TALL-104 LAMP-1 surface exposure, flow cytometry; cells stimulated with thapsigargin and PMA; inhibition, % at 10 µM; 360,000 tested, 0.66% active;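 active = inhibition above about 55%, limit read from the data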
SMARCA2 activ – activators of SMARCA2 function; 370,000 tested, 1% active; AID 652017; activation, % at 9.1 µM; MG213 cells, MMTV-luciferase reporter, dexamethasone, overnight; in the data active = activation above about 7.8%
PfM18AAP inh – blocks P. falciparum M18 aspartyl aminopeptidase; 290,000 tested, 1.2% active; recombinant PfM18AAP, H-Glu-NHMec fluorogenic cleavage; inhibition, % at 7.35 µM; AID 1822;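 active = inhibition above the campaign mean inhibition over all tested compounds plus 3 SD, cut at about 28% in these data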
JMJD2C inh – human JMJD2C demethylase inhibition; Q9H3R0; 330,000 tested, 0.069% active; inhibition, % at 2.35 µM; GST-JMJD2C(1-420) H3K9me3 demethylation, DELFIA europium;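 active = more than half of a compound's replicate wells show inhibition beyond 50%, single wells judged on their own value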;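 also: signal counts dimethyl H3K9 product captured on neutravidin plate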
SMARCA2 conf – SMARCA2 activation, confirmation screen; 3,500 tested, 30% active; MG213 cells, MMTV-luciferase with dexamethasone, luminescence, overnight; MG213 cells expressing E1A, Rb sequestered; DMSO wells 0%, reference activator 100%; activation, % at 9.1 µM; shares compounds with SMARCA2 activ;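 active = activation above its plate's cutoff, the mean activation of tested wells plus 3 SD, cut at about 7.9% in these data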
GAL4-VP16 Luc – GAL4-VP16 reporter activation counter-screen; activation, % at 9.1 µM; AID 686939; 3,500 tested, 41% active; HEK293 GAL4-VP16 pG5luc reporter, luciferase luminescence; scaled: DMSO wells 0%, SAHA wells 100%; shares compounds with SMARCA2 activ;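 active = activation above the solvent-only control well mean plus 3 SD, averaged across control plates, cut at about 5.2% in these data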
A number is an active result. Most compounds without a hit are left out; they make up all but 5.4% or so of the library.

How did COc1ccc(NS(=O)(=O)c2cccc(C(=O)NNC(=O)CNC(=O)c3ccccc3F)c2)cc1 do in these assays?
beta cell repl: inactive; ALR H2O2 inh: inactive; Exocytosis inh: inactive; SMARCA2 activ: 8.2; JMJD2C inh: inactive; SMARCA2 conf: inactive; GAL4-VP16 Luc: inactive

Results for COc1ccccc1CN(C)C(=O)c1ccc(S(=O)(=O)NCc2ccco2)cc1 ?
beta cell repl: inactive; Exocytosis inh: inactive; SMARCA2 activ: 11; JMJD2C inh: inactive; SMARCA2 conf: inactive; GAL4-VP16 Luc: inactive

How did c1ccc2nc3c(ccc4ccccc43)cc2c1 do in these assays?
Exocytosis inh: inactive; SMARCA2 activ: 15; SMARCA2 conf: inactive; GAL4-VP16 Luc: 7.7

Results for O=C(Nc1ccc2c(c1)OCCO2)Nc1ccc2c(c1)OCO2 ?
beta cell repl: inactive; ALR H2O2 inh: inactive; Exocytosis inh: inactive; SMARCA2 activ: inactive; PfM18AAP inh: inactive; JMJD2C inh: inactive

What do the screens show for `O=C(N[C@H](C(=O)N1CCC[C@H]1C(=O)NC1CCCC1)c1ccccc1)C1CCCC1`?
SMARCA2 activ: inactive

How did Cc1ccc(NCc2nnc(SCC(N)=O)o2)c(C)c1 do in these assays?
beta cell repl: inactive; ALR H2O2 inh: inactive; Exocytosis inh: inactive; SMARCA2 activ: inactive; PfM18AAP inh: inactive; JMJD2C inh: inactive

Results for O=C(NCc1c(F)cccc1F)C1CCC(CNS(=O)(=O)c2cccc3cccnc23)CC1 (stereo unspecified) ?
SMARCA2 activ: inactive

What do the screens show for `CC(=O)N(c1ccc(Br)cc1)C1C=CS(=O)(=O)C1` (stereo unspecified)?
beta cell repl: inactive; ALR H2O2 inh: inactive; Exocytosis inh: inactive; SMARCA2 activ: inactive; PfM18AAP inh: inactive; JMJD2C inh: inactive

How did CCOC(=O)c1sc(NC(=O)Cc2ccc(F)cc2)nc1C do in these assays?
beta cell repl: inactive; ALR H2O2 inh: inactive; Exocytosis inh: inactive; SMARCA2 activ: 8.4; PfM18AAP inh: inactive; JMJD2C inh: inactive; SMARCA2 conf: inactive; GAL4-VP16 Luc: inactive

What do the screens show for `CCCCOCCCNC(=O)C[C@H]1C[C@@]2(C(=O)OC)C(=C[C@H](C(C)C)O[C@@H]2C2CC2)N(Cc2ccccc2)C1=O`?
SMARCA2 activ: inactive

Results for CCc1ccc(OCC(=O)Nc2ncn[nH]2)cc1 ?
beta cell repl: inactive; ALR H2O2 inh: inactive; Exocytosis inh: inactive; SMARCA2 activ: 8.1; PfM18AAP inh: inactive; JMJD2C inh: inactive; SMARCA2 conf: 11; GAL4-VP16 Luc: 8.7

What do the screens show for `Cc1csc2nc(CSc3nc4ccccc4o3)cn12`?
beta cell repl: inactive; ALR H2O2 inh: inactive; Exocytosis inh: inactive; SMARCA2 activ: 8.9; PfM18AAP inh: inactive; JMJD2C inh: inactive; SMARCA2 conf: inactive; GAL4-VP16 Luc: inactive

What do the screens show for `CCCCc1nc(SCC(=O)Nc2nnc(CCCC)s2)n[nH]1`?
beta cell repl: inactive; ALR H2O2 inh: inactive; Exocytosis inh: inactive; SMARCA2 activ: inactive; PfM18AAP inh: inactive; JMJD2C inh: inactive

What do the screens show for `O=c1[nH]cnc2cc(-c3ccc(Br)cc3)sc12`?
beta cell repl: inactive; ALR H2O2 inh: inactive; Exocytosis inh: inactive; SMARCA2 activ: 10; PfM18AAP inh: inactive; JMJD2C inh: inactive; SMARCA2 conf: inactive; GAL4-VP16 Luc: inactive

How did N#CC(=C1NC(=O)c2ccccc21)c1nc2ccccc2n1CCO do in these assays?
Exocytosis inh: inactive; SMARCA2 activ: 19.8; SMARCA2 conf: inactive; GAL4-VP16 Luc: 17.7

How did Cc1ccc(NC(=O)c2ccccc2Cl)c(Cl)c1 do in these assays?
beta cell repl: inactive; ALR H2O2 inh: inactive; Exocytosis inh: inactive; SMARCA2 activ: 13; PfM18AAP inh: inactive; JMJD2C inh: inactive; SMARCA2 conf: 11; GAL4-VP16 Luc: 5.5
